{"source": "PubChem BioAssay AID2153", "about": "(The Scripps Research Institute Molecular Screening Center, 2009)", "note": "About 2,000 (83%) of roughly 2,400 compounds were called active.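 How the source made its calls: active means inhibition above the solvent-only control well mean plus 3 SD, limit set per screening run (cut at about 23% in these data); inactive means the rest.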 The set was probably picked from earlier hits. A selection follows.", "data": [{"target": "Guanyl-specific ribonuclease T1 (Aspergillus oryzae (strain ATCC 42149 / RIB 40)) (UniProt P00651)", "sequence (P00651 whole entry, looked up)": "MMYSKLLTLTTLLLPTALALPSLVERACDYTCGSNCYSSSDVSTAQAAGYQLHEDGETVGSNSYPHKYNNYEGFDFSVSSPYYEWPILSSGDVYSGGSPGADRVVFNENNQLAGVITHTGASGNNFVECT", "assay": "RNase T1 inhibitors, counter-screen for TPT1 inhibitor project, biochemical, fluorescence polarization (AID 2153);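 further: plate controls were DMSO wells with enzyme for no effect and wells without RNase T1 for full effect; inhibitors block cleavage so intact labeled substrate keeps polarization high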", "settings": "RNase T1 cleavage, 1536-well, at 5 µM, hits give high values", "values": [{"smiles": "CS(=O)(=O)c1ccc2c(c1)SC1=NC(=O)/C(=C/c3ccco3)C(=N)N12", "inhibition": "60.6% (active)"}, {"smiles": "C=CCC1=C/C(=C\\c2c(N)n3nc(CC(=O)N4CCOCC4)sc3nc2=O)C=C(OC)C1=O", "inhibition": "106% (active)"}, {"smiles": "N#C/C(=C\\c1ccc(N2CCOCC2)o1)C(=O)N1CCOCC1", "inhibition": "165% (active)"}, {"smiles": "C[n+]1ccc(/C=C/c2c[nH]c3ccccc23)cc1", "inhibition": "63.7% (active)"}, {"smiles": "Cc1ccc(S(=O)(=O)N(C)c2nc3ccccc3n3c(C(C)C)nnc23)cc1", "inhibition": "3.03% (inactive)"}, {"smiles": "Nc1c(C(=O)c2cccs2)sc2nsc(SCCN3CCCCC3)c12", "inhibition": "73.8% (active)"}, {"smiles": "CC(=O)c1cc(NC(=O)c2ccccc2)c(=O)oc1/C=C/N(C)C", "inhibition": "123% (active)"}, {"smiles": "CCn1c(/C=C/c2ccc([N+](=O)[O-])o2)nc2ccccc2c1=O", "inhibition": "49.4% (active)"}, {"smiles": "CCC(=C/c1sc2ccc3ccccc3c2[n+]1C)/C=C1\\Sc2ccc3ccccc3c2N1C", "inhibition": "104% (active)"}, {"smiles": "Cc1ccc(C)c2[nH]c(=O)c(CCNC(=O)CC(C)C)cc12", "inhibition": "6.2% (inactive)"}, {"smiles": "CCCCCCc1cc2cc(-c3nnc(-c4ccccc4)o3)c(=O)oc2cc1O", "inhibition": "110% (active)"}, {"smiles": "COc1ccc(Cc2nc(-c3ccccn3)no2)cc1OC", "inhibition": "13.1% (inactive)"}, {"smiles": "NC(=O)c1c(Nc2nc3c(F)cccc3s2)sc2c1CCCC2", "inhibition": "97.8% (active)"}, {"smiles": "CCOc1ccc(/C=C2\\SC(=S)N(NC(=O)c3ccncc3)C2=O)cc1OC", "inhibition": "65.5% (active)"}, {"smiles": "Cc1ccc(Nc2nc(Cl)c(C=O)s2)cc1", "inhibition": "77.2% (active)"}, {"smiles": "Cc1sc2nc(COC(=O)C(NC(=O)c3ccc(Cl)cc3Cl)C(C)C)[nH]c(=O)c2c1C", "note": "(stereo unspecified)", "inhibition": "66.8% (active)"}, {"smiles": "CN(c1ccccc1)c1ccc(/C=c2\\s/c(=C(/C#N)C(=O)C(C)(C)C)n(Cc3ccco3)c2=O)cc1", "inhibition": "125% (active)"}, {"smiles": "Fc1ccc2nc(Nc3nc4c(s3)CCCC4)sc2c1", "inhibition": "37.5% (active)"}, {"smiles": "Cc1cccc2cc3c(N)c(C(=O)N4CCCc5ccccc54)sc3nc12", "inhibition": "68.5% (active)"}, {"smiles": "NNC(=O)c1oc2nc(-c3ccccc3)cc(-c3ccco3)c2c1N", "inhibition": "43.8% (active)"}, {"smiles": "COc1ccc(N=C(C)c2sc3ccccc3c2O)cc1", "inhibition": "82.8% (active)"}, {"smiles": "O=C(Cc1nc2ccccc2[nH]c1=O)c1ccc(Cl)cc1", "inhibition": "65.7% (active)"}, {"smiles": "CC1CCN(C(=O)c2ccc3c(c2)NC(=O)CN3)CC1", "inhibition": "52.2% (active)"}, {"smiles": "O=C1NC(=O)C2C1C(c1ccc([N+](=O)[O-])cc1)=NN2Cc1ccccc1", "note": "(stereo unspecified)", "inhibition": "48% (active)"}, {"smiles": "Cn1cccc1/C=C1\\SC(=S)N(NC(=O)c2ccc(Cl)cc2)C1=O", "inhibition": "113% (active)"}, {"smiles": "O=C(N/N=C/c1sc(N2CCCCC2)nc1-c1cccs1)c1cccnc1", "inhibition": "51.2% (active)"}]}]}
